A short description of experiment [1]: qHTS assay to identify small molecule antagonists of the vitamin D receptor (VDR) signaling pathway - cell viability counter screen (AID 743225). Further: nearly all actives have a fitted effect of over 50% in size. The method in brief:
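Luminescent cell viability (CellTiter-Glo) in VDR-bla HEK 293T cells after 16 h compound exposure at 37C in the presence of 3 nM final 1-alpha,25-dihydroxy vitamin D3.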

Experiment [2] is described as follows: qHTS assay to identify small molecule agonists of the NFkB signaling pathway (AID 1159509; active means well fitted curve in the direction sought with a large enough effect in the signal ratio in the repeat runs, not every such curve was filed as active; the % refers to the signal ratio; further: potency means the concentration at half of the fitted maximal effect). The method in brief: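 After overnight attachment, reporter cells received test compounds, DMSO or positive controls and were incubated 5 hr at 37 C. FRET substrate was then added for 1.5 hr at room temperature before dual-emission fluorescence reading.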
For orientation: qHTS replaces the single test concentration by a dilution series.

Experiment [3] is described as follows: qHTS assay to identify small molecule agonists of the NFkB signaling pathway - cell viability counter screen (AID 1159515; calls by dose curve; further: nearly all actives have a fitted effect of over 55% in size). The method in brief:
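Multiplexed viability readout: after the 5 hr compound exposure and 1.5 hr FRET substrate step, CellTiter-Glo reagent went into the same NFkB-bla ME-180 wells; ATP luminescence was measured after 30 min at room temperature.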

Experiment [4] can be described thus: qHTS assay to identify small molecule agonists of the endoplasmic reticulum stress response signaling pathway - cell viability counter screen (AID 1159517; calls by dose curve; further: nearly all actives have a fitted effect of over 50% in size; further: potency means the concentration at half of the fitted maximal effect). The method in brief:
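Luminescence readout: CellTiter-Glo, 30 min RT, same wells as the ESRE-bla reporter read. HeLa ESRE-bla, 1,500 cells/well, o/n 37 C; cpd 5 hr 37 C/5% CO2.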

A short description of experiment [5]: qHTS assay to identify small molecule antagonists of the retinoid-related orphan receptor gamma (ROR-gamma) signaling pathway - cell viability counter screen (AID 1159520). Further: nearly all actives have a fitted effect of over 50% in size. Further: potency means the concentration at half of the fitted maximal effect. The method in brief:
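Tet-on ROR gamma CHO cells (1,000/well) were plated 4 hr, given compounds in DMSO for 2 hr at 37 C, then induced with 1 uM final doxycycline for 16 hr. Viability was read as ATP by CellTiter-Glo luminescence after 30 min.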

Experiment [6] in a line: qHTS assay to identify small molecule agonists of the AP-1 signaling pathway - cell viability counter screen (AID 1159525; calls by dose curve; further: nearly all actives have a fitted effect of over 55% in size). The method in brief: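 ME-180 AP-1-bla, 2500 cells/well, Opti-MEM + 0.5% dialyzed FBS; overnight 37 °C; cpd 15-pt titration, 5 h 37 °C; CellTiter-Glo 30 min RT; luminescence read; normalised to TOAB and DMSO controls.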
Experiment [7] in a line: qHTS assay to identify small molecule agonists of the AP-1 signaling pathway (AID 1159526; calls by dose curve).
Experiment [8] deals with Retinoic acid receptor RXR-alpha (Homo sapiens) (UniProt P19793). Briefly: qHTS assay to identify small molecule agonists of the RXR signaling pathway (AID 1159527; calls by dose curve; further: nearly all actives have a fitted effect of over 35% in size). The method in brief: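 Beta-lactamase reporter assay, agonist format. Engineered HEK 293T line, charcoal-stripped FBS at 2%, overnight (16 hr) exposure, fluorescence at 460 and 530 nm after 405 nm excitation.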
Retinoic acid receptor RXR-alpha (Homo sapiens), sequence (P19793 whole entry, looked up): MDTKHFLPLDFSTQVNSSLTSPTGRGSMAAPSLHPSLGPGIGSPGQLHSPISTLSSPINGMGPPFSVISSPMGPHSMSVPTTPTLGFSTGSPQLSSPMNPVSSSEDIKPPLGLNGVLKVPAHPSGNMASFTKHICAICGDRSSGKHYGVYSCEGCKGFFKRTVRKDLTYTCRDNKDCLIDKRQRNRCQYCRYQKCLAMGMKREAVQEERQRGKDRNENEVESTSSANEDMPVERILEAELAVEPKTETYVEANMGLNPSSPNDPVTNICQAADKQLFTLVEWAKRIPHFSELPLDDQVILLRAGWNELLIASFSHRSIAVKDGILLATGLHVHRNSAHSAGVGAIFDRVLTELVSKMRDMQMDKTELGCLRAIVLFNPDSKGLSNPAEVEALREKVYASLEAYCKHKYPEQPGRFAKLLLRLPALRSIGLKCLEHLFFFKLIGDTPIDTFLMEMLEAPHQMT

Experiment [9] in a line: qHTS assay to identify small molecule agonists of the RXR signaling pathway - cell viability counter screen (AID 1159529). Further: nearly all actives have a fitted effect of over 50% in size. Further: potency means the concentration at half of the fitted maximal effect. The method in brief: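 Same-well viability check after the LiveBLAzer FRET read: CellTiter-Glo added, luminescence measured after 30 min at room temperature. Reporter HEK 293T cells had been treated with compounds for 16 hr following a 5 hr preincubation.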

Experiment [10] can be described thus: qHTS assay to identify small molecule antagonists of the retinoid acid receptor (RAR) signaling pathway - cell viability counter screen (AID 1159551). Further: nearly all actives have a fitted effect of over 35% in size. The method in brief: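 Cytotoxicity counter screen in C3RL4 cells: 6 h compound exposure with 1 uM retinol (final), viability from cellular ATP by luminescence.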
Experiment [11] in a line: qHTS assay to identify small molecule antagonists of the retinoic acid receptor (RAR) signaling pathway (AID 1159552; further: nearly all actives have a fitted effect of over 50% in size; further: potency means the concentration at half of the fitted maximal effect). The method in brief:
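Readout: luciferase luminescence, 30 min post-reagent at RT. Setup: C3RL4 RARE reporter cells, compounds plus retinol 1 uM final, 6 hr incubation at 37 C and 5% CO2.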

Experiment [12] can be described thus: qHTS assay to identify small molecule agonists of the retinoic acid receptor (RAR) signaling pathway (AID 1159553). Further: potency means the concentration at half of the fitted maximal effect. The note with it: C3RL4 RARE luciferase reporter, agonist, 6 h; activation: at 73.3 µM (top of the series). The method in brief: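 Agonist activity was scored in C3RL4 cells bearing a retinoic acid response element luciferase construct. Cells were treated with compounds for 6 hr at 37 C, and luciferase signal was measured as luminescence.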

The target in experiment [13] is Nuclear receptor ROR-gamma (Homo sapiens) (UniProt P51449). Briefly: qHTS assay to identify small molecule antagonists of the retinoid-related orphan receptor gamma (ROR-gamma) signaling pathway (AID 1159521; further: nearly all actives have a fitted effect of over 50% in size; further: potency means the concentration at half of the fitted maximal effect). The method in brief: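 CHO cells expressing RORγ under a TET-on promoter, luciferase under RORE control. Dox 1 uM final, 16 h; compounds added 2 h prior. Luminescence decrease measured.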

Inconclusive results are not listed. A number with no mark means an inactive call. Calls of active or inactive are those of the source. Unless noted, the call rests on the fitted dose curve; in most records, active means well fitted curve in the direction sought with a large enough effect in the repeat runs; inconclusive means weak or mixed curves; inactive means no such curve, though single readings can be large; an effect the other way counts as inactive or inconclusive.

As to `CC(CN(C)C)C(C)(O)Cc1ccc(Cl)cc1` (stereo not drawn), the Potency result in experiment [1], in experiment [2], in experiment [3], in [4], in experiment [5] and in experiment [6] was “inactive” each time. Moreover, the Potency entry in experiment [7], in [8], in experiment [9], in [10], in experiment [11] and in experiment [12] was “inactive” each time.
For `NNC(=O)CP(=O)(c1ccccc1)c1ccccc1`, the Potency result in experiment [1], in experiment [2], in [3], in [4], in experiment [5] and in experiment [6] was “inactive” in each case. In addition, the Potency entry in [7], in [8], in experiment [9], in [10], in experiment [11] and in experiment [12] was “inactive” each time.
For the compound `CCN(CC)CCNC(=O)COc1ccc(OC)cc1`, the Potency entry in [1], in experiment [2], in experiment [3], in experiment [4], in [5] and in [6] was “inactive” throughout. Moreover, the Potency result in experiment [7], in experiment [8], in experiment [9], in experiment [10], in [11] and in experiment [12] was “inactive” each time.
`O=Cc1c2ccccc2c(Cl)c2ccccc12`: the Potency result in experiment [2], in experiment [3], in [4], in experiment [5], in [10] and in experiment [11] was “inactive” throughout. The Potency result in experiment [12] was “inactive”.
On to `CN(C(=O)CN(CCO)CC(=O)N(C)C(C)(C)Cc1ccccc1)C(C)(C)Cc1ccccc1`, for which the Potency entry in [2], in experiment [3], in [4] and in [12] was “inactive” each time. For the same compound, the figures for the Potency in experiment [5], in experiment [13] and in experiment [11] were 29.8 µM (active), 26.6 µM (active) and 29.8 µM (active), respectively.
For `Nc1cccc2c1CN(C1CCC(=O)NC1=O)C2=O` (stereo not drawn), the Potency result in [1], in experiment [2], in experiment [3], in experiment [4], in experiment [5] and in [13] was “inactive” in each case. In addition, the Potency entry in [7], in experiment [8], in experiment [9], in experiment [10] and in experiment [11] was “inactive” throughout.
In the case of `C[C@]1(Cn2ccnn2)[C@H](C(=O)O)N2C(=O)C[C@H]2S1(=O)=O`, the Potency result in experiment [2], in experiment [3], in [4], in [5], in experiment [6] and in experiment [9] was “inactive” in each case. Moreover, the Potency result in experiment [10] was “inactive”.
As for `COC(=O)c1nc(Cl)c(Cl)nc1N`, the Potency in [2] is 15.1 µM (active); in experiment [4] it was 21.3 µM (active); in [5] it was 13.3 µM (active); in experiment [13], 3.76 µM (active); in experiment [9] it was 13.4 µM (active); in experiment [11] it was 11.9 µM (active). For the same compound, the Potency result in experiment [3] and in experiment [6] was “inactive” throughout.
As to `CCC(C)COC(=O)CC(C)C` (stereo not drawn), the Potency entry in [2], in experiment [3], in [4], in [5], in experiment [7] and in [10] was “inactive” each time. In addition, the Potency entry in [11] and in experiment [12] was “inactive” each time.
In the case of `O=[N+]([O-])c1ccc(Nc2ccc(Nc3ccccc3)c(S(=O)(=O)O)c2)c([N+](=O)[O-])c1`, the Potency result in experiment [2], in [3], in [4], in experiment [5], in [13] and in [8] was “inactive” each time. The Potency result in experiment [9] and in [10] was “inactive” each time.
As for `CC(=O)Oc1ccc([N+](=O)[O-])cc1CCl`, the Potency entry in [2], in experiment [3], in experiment [4], in experiment [13], in [6] and in [7] was “inactive” each time. Further, the Potency entry in experiment [8], in experiment [9], in experiment [10] and in experiment [11] was “inactive” throughout. For the same compound, in experiment [12], the Potency was 68.6 µM (active).
As to `O=C1c2ccccc2C(=O)C1(O)O`, the Potency result in experiment [1], in experiment [2], in experiment [3], in experiment [6], in [8] and in experiment [11] was “inactive” throughout. Further, the values for the Potency in experiment [4] and in [5] were 49.2 µM (active) and 61.4 µM (active), respectively.
On to `CC(C)=CC(=O)C=C(C)C`, for which the Potency entry in [1], in experiment [2], in experiment [3], in experiment [4], in [5] and in experiment [6] was “inactive” throughout. The Potency entry in experiment [7], in experiment [8], in [9], in [10], in [11] and in experiment [12] was “inactive” throughout.
In the case of `CCOc1ccccc1O[C@H](c1ccccc1)[C@H]1CNCCO1`, the Potency entry in experiment [1], in experiment [2], in [3], in experiment [4], in experiment [5] and in [13] was “inactive” in each case. Further, the Potency result in [6], in experiment [8], in [9] and in [10] was “inactive” in each case.
For `CCCCN1CCCC1C(=O)Nc1c(C)cc(C)cc1C` (stereo not drawn), the Potency entry in experiment [2], in experiment [3], in experiment [4], in experiment [5], in experiment [6] and in experiment [8] was “inactive” throughout. For the same compound, the Potency result in [10] and in experiment [11] was “inactive” each time.
Turning to `COc1ccccc1Oc1c(NS(=O)(=O)c2ccc(C(C)(C)C)cc2)nc(-c2ncccn2)nc1OCCO`, the Potency entry in experiment [1], in experiment [2], in experiment [3], in experiment [4], in [5] and in [6] was “inactive” each time. The Potency entry in experiment [9], in experiment [10], in [11] and in [12] was “inactive” in each case. In [13], the Potency was 18.8 µM (active).
As to `COC(=O)C1=C(C)NC(C)=C(C(=O)O[C@@H]2CCCN(Cc3ccccc3)C2)[C@@H]1c1cccc([N+](=O)[O-])c1`, the Potency entry in experiment [1], in experiment [2], in [3], in [4], in experiment [5] and in experiment [6] was “inactive” throughout. Moreover, the Potency entry in experiment [7], in [9] and in [10] was “inactive” in each case.
On to `O=C1NCCN1CCO`, for which the Potency result in [1], in [2], in [3], in [4], in [5] and in experiment [6] was “inactive” throughout. In addition, the Potency result in experiment [7], in [8], in experiment [9], in [10], in experiment [11] and in [12] was “inactive” each time.
In the case of `c1cc(N(CC2CO2)CC2CO2)ccc1Cc1ccc(N(CC2CO2)CC2CO2)cc1` (stereo not drawn), the Potency entry in experiment [1], in [2], in experiment [3], in experiment [4], in experiment [6] and in [9] was “inactive” throughout. Besides, the Potency result in experiment [10] and in experiment [11] was “inactive” each time. Moreover, the values for the Potency in [5] and in experiment [12] were 54.5 µM (active) and 30.6 µM (active), respectively.
Take `COc1ccc(OC(=O)N(CC(=O)O)Cc2ccc(OCCc3nc(-c4ccccc4)oc3C)cc2)cc1`: the Potency entry in experiment [1], in [2], in experiment [3], in experiment [4], in experiment [5] and in experiment [6] was “inactive” each time. Also, the Potency result in experiment [7], in [9] and in experiment [10] was “inactive” throughout.
Take `C[C@@H](O)[C@H]1C(=O)N2C(C(=O)O)=C([C@H]3CCCO3)S[C@H]12`: the Potency result in experiment [2], in [3], in [4], in [5], in experiment [13] and in [6] was “inactive” in each case. Besides, the Potency result in experiment [8], in experiment [9], in [10], in experiment [11] and in experiment [12] was “inactive” in each case.
As to `O=C1c2ccccc2C(=O)C1c1nc2ccccc2c(Br)c1O`, the Potency entry in experiment [2], in experiment [3], in [4], in [5], in experiment [13] and in [6] was “inactive” in each case. The Potency result in experiment [8], in [9], in [10] and in experiment [11] was “inactive” throughout. The Potency in experiment [12] was 24.3 µM (active).
On to `CC1(C)[C@@H](OC(=O)CCC(=O)O)CC[C@]2(C)[C@H]3C(=O)C=C4[C@@H]5C[C@@](C)(C(=O)O)CC[C@]5(C)CC[C@@]4(C)[C@]3(C)CC[C@@H]12`, for which the Potency result in experiment [2], in experiment [3], in [4], in [5], in experiment [13] and in [6] was “inactive” in each case. Besides, the Potency entry in experiment [9], in experiment [10] and in experiment [11] was “inactive” throughout.

Values taken from PubChem BioAssay (Tox21).
